Measurements: PubChem BioAssay (Tox21)
Records with an inconclusive call do not appear. Active and inactive are the calls of the source. Unless noted, calls come from the whole dose curve; as a rule, active = well fitted curve in the direction sought with a large enough effect in the repeat runs; inconclusive = weak or mixed curves; inactive = no such curve, though single readings can be large; an effect the other way counts as inactive or inconclusive.

Legend:
[1] = qHTS assay to identify small molecule antagonists of the estrogen related receptor (ERR) signaling pathway - cell viability counter screen (AID 1224818);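 note: series mostly up to about 46 µM; viability measured after 17.5 h of compound exposure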
Summary of the method: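 In the same ERR cell assay, compound-treated wells (17.5 h, 37 C) were multiplexed with a fluorogenic viability reagent, CellTiter-Fluor, read after 30 min to flag cytotoxic substances.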

[2] = qHTS assay to identify small molecule antagonists of the estrogen related receptor signaling pathway with the pleiotropic PPARgamma coactivator (PGC) cell viability counter screen (AID 1224822; note: series mostly up to about 46 µM)
Summary of the method: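 Compounds in DMSO, with positive and negative controls, were applied to PGC/ERR cells (2,000/well) and left 17.5 h at 37 C before CellTiter-Fluor detection.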

[3] = qHTS assay to identify small molecule antagonists of the estrogen related receptor (ERR) signaling pathway (AID 1224819;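 note: luminescence from an ERR-driven luciferase reporter measured with One-Glo reagent; series mostly up to about 46 µM; nearly all actives have a fitted effect of over 50% in size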)
Summary of the method: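 qHTS in ERR cells, 2,000/well, 1536 format. Cpd (DMSO) added after 6 h settle, 18 h 37 C. One-Glo luminescence, 30 min RT.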

[4] = tested on: estrogen-related receptor alpha (ERRalpha) with PGC-1alpha coactivator, human; experiment: qHTS assay to identify small molecule antagonists of the estrogen related receptor signaling pathway with the pleiotropic PPARgamma coactivator (PGC) (AID 1224821; calls by dose curve;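 note: series mostly up to about 46 µM; lower luminescence signal means antagonism of PGC/ERR signalling; nearly all actives have a fitted effect of over 50% in size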)
Summary of the method: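 Quantitative HTS for antagonism: PGC/ERR cells received compounds after 6 h attachment and were incubated 18 h at 37 C, with luminescence (One-Glo) as the endpoint.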

[5] = qHTS assay to identify small molecule agonists of the estrogen related receptor signaling pathway with the pleiotropic PPARgamma coactivator (PGC) (AID 1224823)
Summary of the method: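 Cell-based luciferase assay in the NTP-supplied PGC/ERR line, 2,000 cells/well; 18 h compound exposure at 37 C, luminescence after One-Glo.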

[6] = qHTS assay for small molecules that induce genotoxicity in human embryonic kidney cells expressing luciferase-tagged ATAD5 - cell viability (AID 651634; calls by dose curve; note: nearly all actives have a fitted effect of over 25% in size)
Summary of the method: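 Seeding of 2,000 HEK293T ATAD5-luciferase cells per well preceded pin-tool compound transfer. Plates sat 15.5 hr at 37C under 5% CO2, then fluorescence was read after 30 min with CellTiter-Fluor.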

[7] = qHTS assay for small molecule disruptors of the mitochondrial membrane potential - cell viability (AID 720634; calls by dose curve;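 note: human HepG2 liver cancer cells; series mostly up to about 83 µM; nearly all actives have a fitted effect of over 20% in size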)
Summary of the method: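 Measuring cytotoxicity alongside mitochondrial potential, the screen quantified ATP by luminescence in HepG2 cells after 1 hr compound incubation and a 30 min room-temperature CellTiter-Glo step.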

[8] = qHTS assay to test for compound auto fluorescence at 590 nm (red) in HepG2 cells (AID 720674)
Summary of the method: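 1 hr compound incubation on HepG2 cells, 37 C, 5% CO2; plate read ex 540 nm / em 590 nm; intensities reported as Rose Bengal sodium equivalents.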

[9] = qHTS assay to test for compound auto fluorescence at 535 nm (green) in HepG2 cells (AID 720675)
[10] = qHTS assay to test for compound auto fluorescence at 460 nm (blue) in HEK293 cells (AID 720678)
Summary of the method: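 Triamterene serves as the blue fluorophore standard. Compound signal at 405/460 nm is read in HEK293 wells (2,000 cells, 10% dialyzed FBS) after overnight treatment at 37C.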

[11] = qHTS assay to test for compound auto fluorescence at 590 nm (red) in HEK293 cells (AID 720679)
Summary of the method: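 We plated HEK293 cells in 10% dialyzed FBS medium, let them adhere for 4-5 hr, then added 23 nL compound. Overnight at 37C and 5% CO2 preceded fluorescence measurement at 540/590nm.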

[12] = qHTS assay to test for compound auto fluorescence at 460 nm (blue) in HEK293 cell free culture (AID 720681)
Summary of the method: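 Blue fluorescence (Ex 405/Em 460 nm, triamterene-equivalent) was read immediately after pin transfer of compound or DMSO into medium (DMEM, 10% FBS) without cells.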

[13] = qHTS assay to test for compound auto fluorescence at 535 nm (green) in HEK293 cell free culture (AID 720682)
Summary of the method: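 Fluorescein serves as the green reference fluorophore; each compound's intrinsic emission at 535 nm (excitation 485 nm) is reported as an equivalent amount of that dye, measured in serum-containing DMEM without cells.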

[14] = qHTS assay to test for compound auto fluorescence at 590 nm (red) in HEK293 cell free culture (AID 720683)
Summary of the method: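 Red-channel autofluorescence of compounds in culture medium (DMEM, 10% FBS), no cells, measured at 540/590 nm. Rose Bengal sodium is the reference fluorophore for equivalence.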

[15] = qHTS assay to test for compound auto fluorescence at 590 nm (red) in HepG2 cell free culture (AID 720684)
Summary of the method: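 Plate contents were MEM with 10% FBS plus test compound or DMSO, no cells. Fluorescence was recorded with 540 nm excitation and 590 nm emission.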

[16] = qHTS assay to test for compound auto fluorescence at 460 nm (blue) in HepG2 cell free culture (AID 720685)
Summary of the method: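 Compound (23 nL) or DMSO pinned into cell-free MEM with 10% FBS; blue fluorescence read at 405/460 nm excitation/emission, expressed as auto-fluorescence equivalency to triamterene.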

[17] = qHTS assay to test for compound auto fluorescence at 535 nm (green) in HepG2 cell free culture (AID 720686)
[18] = qHTS assay to test for compound auto fluorescence at 460 nm (blue) in HepG2 cells (AID 720687)
Summary of the method: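 Blue-channel autofluorescence (Ex/Em 405/460 nm, triamterene-equivalent) was measured after 1 hr compound exposure at 37 C, 5% CO2. Cells were HepG2, plated overnight at 37 C in MEM plus 10% FBS.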

[19] = target: Glucocorticoid receptor (Homo sapiens) (UniProt P04150); experiment: qHTS assay to identify small molecule agonists of the glucocorticoid receptor (GR) signaling pathway (AID 720691; active = well fitted activation curve with a large enough effect in the signal ratio in the repeat runs, not every such curve was filed as active; the % refers to the signal ratio)
Sequence of Glucocorticoid receptor (Homo sapiens) (P04150 whole entry, looked up): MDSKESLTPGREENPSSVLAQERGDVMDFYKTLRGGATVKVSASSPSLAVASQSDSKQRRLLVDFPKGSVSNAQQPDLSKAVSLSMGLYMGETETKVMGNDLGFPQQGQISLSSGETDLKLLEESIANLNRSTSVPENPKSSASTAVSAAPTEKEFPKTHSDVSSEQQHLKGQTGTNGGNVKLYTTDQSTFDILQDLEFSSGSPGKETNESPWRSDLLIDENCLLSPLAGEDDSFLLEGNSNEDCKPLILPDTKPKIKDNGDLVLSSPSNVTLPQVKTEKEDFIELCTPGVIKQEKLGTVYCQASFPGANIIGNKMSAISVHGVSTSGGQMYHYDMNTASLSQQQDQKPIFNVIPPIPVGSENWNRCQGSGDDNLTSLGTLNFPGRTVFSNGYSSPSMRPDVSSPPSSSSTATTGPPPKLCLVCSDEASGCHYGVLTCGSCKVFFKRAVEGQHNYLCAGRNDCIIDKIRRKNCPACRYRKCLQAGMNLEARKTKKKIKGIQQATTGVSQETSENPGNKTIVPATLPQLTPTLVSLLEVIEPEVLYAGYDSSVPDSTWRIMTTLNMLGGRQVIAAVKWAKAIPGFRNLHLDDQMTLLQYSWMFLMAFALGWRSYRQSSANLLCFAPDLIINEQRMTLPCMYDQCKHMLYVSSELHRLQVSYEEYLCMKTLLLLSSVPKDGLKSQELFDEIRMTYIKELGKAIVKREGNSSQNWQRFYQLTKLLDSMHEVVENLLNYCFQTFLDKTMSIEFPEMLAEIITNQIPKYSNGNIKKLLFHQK
Summary of the method: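 Reporter read-out: fluorescence intensity following 2 h room-temperature LiveBLAzer B/G FRET substrate loading. Prior step: GR-bla HeLa cells held 4 h, then treated 18 h at 37 C.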

[20] = target: Glucocorticoid receptor (Homo sapiens) (UniProt P04150); experiment: qHTS assay to identify small molecule antagonists of the glucocorticoid receptor (GR) signaling pathway (AID 720692; active = well fitted inhibition curve with a large enough effect in the signal ratio in the repeat runs, not every such curve was filed as active; the % refers to the signal ratio)
Summary of the method: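 Dexamethasone (5 nM final) stimulated a stably integrated GRE-beta-lactamase reporter in HeLa cells during 18 h co-incubation with compounds; signal was quantified as fluorescence intensity of B/G FRET substrate after 2 h.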

[21] = qHTS assay to identify small molecule antagonists of the glucocorticoid receptor (GR) signaling pathway - cell viability counter screen (AID 720693); note: nearly all actives have a fitted effect of over 55% in size
[22] = qHTS assay for identifying genotoxic compounds that show differential cytotoxicity against isogenic chicken DT40 cell lines with known DNA damage response pathways - wild type cell line (AID 743012); note: potency is the fitted concentration of half-maximal effect; nearly all actives have a fitted effect of over 60% in size
Summary of the method: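 Using parental DT40 (300 cells/well), compounds delivered in DMSO incubate 40 h at 37 C/5% CO2. CellTiter-Glo reagent then stands 30 min at room temperature, and luminescence gives cell viability.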

[23] = qHTS assay for identifying genotoxic compounds that show differential cytotoxicity against isogenic chicken DT40 cell lines with known DNA damage response pathways - Rev3 mutant cell line (AID 743014); note: potency is the fitted concentration of half-maximal effect; nearly all actives have a fitted effect of over 55% in size
[24] = qHTS assay for identifying genotoxic compounds that show differential cytotoxicity against isogenic chicken DT40 cell lines with known DNA damage response pathways - Rad54/Ku70 mutant cell line (AID 743015); note: potency is the fitted concentration of half-maximal effect; nearly all actives have a fitted effect of over 60% in size
[25] = target: Androgen receptor (Homo sapiens) (UniProt P10275); experiment: qHTS assay to identify small molecule agonists of the androgen receptor (AR) signaling pathway using the MDA cell line (AID 743040; note: nearly all actives have a fitted effect of over 20% in size)
Sequence of Androgen receptor (Homo sapiens) (P10275 whole entry, looked up): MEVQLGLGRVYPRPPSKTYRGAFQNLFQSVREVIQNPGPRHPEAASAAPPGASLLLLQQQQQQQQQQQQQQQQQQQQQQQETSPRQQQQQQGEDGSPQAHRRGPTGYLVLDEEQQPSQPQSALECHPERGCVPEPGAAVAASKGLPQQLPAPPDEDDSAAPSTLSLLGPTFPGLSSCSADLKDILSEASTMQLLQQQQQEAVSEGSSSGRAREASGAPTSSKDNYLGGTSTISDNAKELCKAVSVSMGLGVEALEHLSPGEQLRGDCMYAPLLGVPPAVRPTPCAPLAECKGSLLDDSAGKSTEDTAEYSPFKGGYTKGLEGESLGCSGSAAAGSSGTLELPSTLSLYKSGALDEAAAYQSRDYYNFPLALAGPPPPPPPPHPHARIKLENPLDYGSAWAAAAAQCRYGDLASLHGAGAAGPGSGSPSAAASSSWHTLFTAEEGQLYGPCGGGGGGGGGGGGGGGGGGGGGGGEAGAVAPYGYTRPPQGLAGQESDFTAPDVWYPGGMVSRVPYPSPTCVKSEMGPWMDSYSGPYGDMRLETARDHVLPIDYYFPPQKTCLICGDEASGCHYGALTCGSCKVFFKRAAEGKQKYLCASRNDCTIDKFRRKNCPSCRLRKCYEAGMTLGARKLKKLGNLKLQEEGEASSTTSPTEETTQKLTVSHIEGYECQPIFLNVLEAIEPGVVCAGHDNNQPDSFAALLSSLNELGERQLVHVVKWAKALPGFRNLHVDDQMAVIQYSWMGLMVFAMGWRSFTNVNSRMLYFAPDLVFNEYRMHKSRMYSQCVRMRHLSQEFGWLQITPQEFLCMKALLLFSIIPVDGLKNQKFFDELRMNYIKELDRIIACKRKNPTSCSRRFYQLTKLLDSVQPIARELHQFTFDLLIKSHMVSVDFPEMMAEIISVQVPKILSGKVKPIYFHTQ
Summary of the method: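 After a 5 h incubation at 37C and 0% CO2, MDA-kb2 reporter cells were dosed with compounds in DMSO and kept 16 h under the same conditions. Luciferase activity was then read as luminescence with ONE-Glo.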

[26] = qHTS assay to identify small molecule antagonists of the thyroid receptor (TR) signaling pathway - cell viability counter screen (AID 743064); note: potency is the fitted concentration of half-maximal effect; nearly all actives have a fitted effect of over 50% in size
Summary of the method: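 Fluorescence from CellTiter-Fluor, added after 23.5 h exposure at 37 °C, reported viability of GH3.TRE-Luc cells co-treated with compound and 1 nM T3. Measured in the same wells as the luciferase TR readout.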

[27] = qHTS assay to identify small molecule antagonists of the thyroid receptor (TR) signaling pathway (AID 743065); note: potency is the fitted concentration of half-maximal effect; nearly all actives have a fitted effect of over 55% in size
Summary of the method: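 Antagonism measured as loss of luciferase signal in GH3 cells stably carrying a TRE-luciferase reporter, co-treated with compound and T3 (1 nM final) for 23.5 h at 37 C. Viability was read in the same well by CellTiter-Fluor.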

[28] = qHTS assay to identify small molecule antagonists of the estrogen receptor alpha (ER-alpha) signaling pathway - cell viability counter screen (AID 743074; calls by dose curve;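 note: HEK293 cells carrying ER-alpha-UAS-bla reporter stimulated with 17beta-estradiol; nearly all actives have a fitted effect of over 45% in size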)
[29] = qHTS assay to identify small molecule antagonists of the estrogen receptor alpha (ER-alpha) signaling pathway using the BG1 cell line - cell viability counter screen (AID 743081);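 note: compound given together with 17beta-estradiol as the ER stimulus; series mostly up to about 70 µM; nearly all actives have a fitted effect of over 45% in size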
[30] = qHTS assay to identify aromatase inhibitors - cell viability counter screen (AID 743084);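 note: cells stimulated with testosterone during compound exposure; nearly all actives have a fitted effect of over 55% in size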
[31] = target: Aryl hydrocarbon receptor (Homo sapiens) (UniProt P35869); experiment: qHTS assay to identify small molecule that activate the aryl hydrocarbon receptor (AhR) signaling pathway (AID 743085); note: potency is the fitted concentration of half-maximal effect; nearly all actives have a fitted effect of over 15% in size
Sequence of Aryl hydrocarbon receptor (Homo sapiens) (P35869 whole entry, looked up): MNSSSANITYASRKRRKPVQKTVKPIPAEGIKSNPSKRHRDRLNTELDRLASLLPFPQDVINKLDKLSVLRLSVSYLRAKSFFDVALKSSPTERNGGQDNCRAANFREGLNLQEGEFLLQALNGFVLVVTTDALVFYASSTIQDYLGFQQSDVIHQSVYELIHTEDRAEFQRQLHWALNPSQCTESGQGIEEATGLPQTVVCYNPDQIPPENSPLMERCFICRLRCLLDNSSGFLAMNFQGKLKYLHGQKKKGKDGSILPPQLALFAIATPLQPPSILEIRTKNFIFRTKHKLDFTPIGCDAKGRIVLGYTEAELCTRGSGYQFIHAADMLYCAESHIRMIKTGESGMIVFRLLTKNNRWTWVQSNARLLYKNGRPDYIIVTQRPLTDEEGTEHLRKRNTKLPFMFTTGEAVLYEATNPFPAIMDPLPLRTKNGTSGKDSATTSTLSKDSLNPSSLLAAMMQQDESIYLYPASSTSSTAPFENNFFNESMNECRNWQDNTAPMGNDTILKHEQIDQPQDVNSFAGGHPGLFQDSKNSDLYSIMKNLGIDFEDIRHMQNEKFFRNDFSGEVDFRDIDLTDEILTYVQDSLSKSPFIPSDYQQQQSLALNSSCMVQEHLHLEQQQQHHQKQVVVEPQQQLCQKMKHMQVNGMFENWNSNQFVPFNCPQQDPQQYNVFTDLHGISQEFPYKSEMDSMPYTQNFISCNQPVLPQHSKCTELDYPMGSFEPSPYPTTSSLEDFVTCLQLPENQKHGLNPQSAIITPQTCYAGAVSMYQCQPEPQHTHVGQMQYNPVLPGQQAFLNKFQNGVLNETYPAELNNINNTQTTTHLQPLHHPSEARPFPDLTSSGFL
Summary of the method: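 Cell line HG2L7.5c1 (human hepatoma, 20× DRE-luc). Plated, 5 h 37C, compound/DMSO added, 24 h 37C. CellTiter-Fluor 30 min 37C → fluorescence; then ONE-Glo 30 min RT → luminescence.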

[32] = qHTS assay to identify small molecule that activate the aryl hydrocarbon receptor (AhR) signaling pathway - cell viability counter screen (AID 743086);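 note: HepG2 liver cells carrying the AhR DRE luciferase reporter; series mostly up to about 70 µM; nearly all actives have a fitted effect of over 45% in size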
Summary of the method: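 Cytotoxicity counter screen: CellTiter-Fluor signal (30 min, 37 C) in 4000 HepG2 cells/well carrying the DRE-luciferase reporter, following 24 h compound exposure at 37 C.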

[33] = target: Peroxisome proliferator-activated receptor gamma (Homo sapiens) (UniProt P37231); experiment: qHTS assay to identify small molecule agonists of the peroxisome proliferator-activated receptor gamma (PPARg) signaling pathway (AID 743094; active = well fitted activation curve with a large enough effect in the signal ratio in the repeat runs, not every such curve was filed as active; the % refers to the signal ratio)
Sequence of Peroxisome proliferator-activated receptor gamma (Homo sapiens) (P37231 whole entry, looked up): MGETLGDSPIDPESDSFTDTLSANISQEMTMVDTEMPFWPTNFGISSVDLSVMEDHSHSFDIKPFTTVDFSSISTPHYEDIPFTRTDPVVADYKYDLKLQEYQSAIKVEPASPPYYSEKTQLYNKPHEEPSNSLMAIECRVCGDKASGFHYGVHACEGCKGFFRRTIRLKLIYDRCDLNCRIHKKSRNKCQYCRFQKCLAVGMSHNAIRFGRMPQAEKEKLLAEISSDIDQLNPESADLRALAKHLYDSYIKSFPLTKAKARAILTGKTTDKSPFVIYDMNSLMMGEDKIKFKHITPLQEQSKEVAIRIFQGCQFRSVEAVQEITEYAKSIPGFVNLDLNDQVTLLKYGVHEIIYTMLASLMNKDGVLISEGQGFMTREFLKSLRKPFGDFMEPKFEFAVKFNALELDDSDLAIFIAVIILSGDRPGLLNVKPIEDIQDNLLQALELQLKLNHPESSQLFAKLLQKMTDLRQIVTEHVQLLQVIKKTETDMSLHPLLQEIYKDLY
Summary of the method: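 Following 5 h plating at 37C, PPARg-bla HEK293H cells receive compound or DMSO for 17 h; fluorescence intensity is recorded after LiveBLAzer B/G loading for 1 h at room temperature.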

[34] = qHTS assay to identify small molecule agonists of the estrogen related receptor (ERR) signaling pathway (AID 1224820)
Summary of the method: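 Quantitative HTS of the LOPAC library used NTP ERR reporter cells treated 18 h at 37 C. Signal is luminescence after One-Glo addition and a 30 min room-temperature incubation.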

[35] = target: Nuclear receptor subfamily 1 group I member 2 (Homo sapiens) (UniProt O75469); experiment: CYP3A4 induction through human pregnane X receptor (PXR) by small molecules, qHTS assay (AID 1346984); note: potency is the fitted concentration of half-maximal effect; nearly all actives have a fitted effect of over 40% in size
Summary of the method: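 qHTS, concentration-response format: HepG2 DPX-2 line, PXR/CYP3A4-luc. Exposure 24 h, 37C. Substrate Luciferin-IPA 3uM final, 3 h. Detection One-Glo, 30 min RT.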

[36] = target: Nuclear receptor subfamily 1 group I member 2 (Homo sapiens) (UniProt O75469); experiment: Human pregnane X receptor (PXR) activation by small molecules, qHTS assay (AID 1346985); note: nearly all actives have a fitted effect of over 40% in size
Summary of the method: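 DPX-2 cells (HepG2 co-transfected with a PXR response element and a CYP3A4-promoter luciferase construct) were seeded at 2,000 per well, rested 5 hr at 37C, then exposed to DMSO-dissolved compounds for 24 hr. Activation was read as luciferase luminescence.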

Measured: Potency

NC1CC1c1ccccc1 (configuration not stated)
inactive: [1] | [2]

C=CCN1CC[C@]23CCCCC2[C@H]1Cc1ccc(O)cc13 (some centres not stated)
inactive: [1] | [3] | [4] | [2] | [5]

CN[C@@H]1C[C@@H](c2ccc(Cl)c(Cl)c2)c2ccccc21
active: [22] 5.96 µM | [23] 11.9 µM | [24] 11.9 µM | [26] 11.9 µM | [27] 11.9 µM | [31] 29.8 µM | [35] 28.2 µM
not listed: [2] | [3] | [5]
inactive: all other assays above

Nc1cc2c(ncn2CCOCP(=O)(O)O)c(=O)[nH]1
inactive: [1] | [34] | [4] | [2] | [5]

NC(=O)COc1c(F)cc(SCCNS(=O)(=O)c2ccccc2)cc1F
inactive: [1] | [34] | [4] | [2] | [5]

CC[C@@H]1C(=O)OC[C@@H]1Cc1cncn1C
inactive: [1] | [2]
